A number with no mark means an inactive call. Results filed as inconclusive are left out. Entries that show only a call come without a potency. The source made the active and inactive calls. Unless noted, calls come from the whole dose curve.
Assays:
[1] = Nuclear factor erythroid 2-related factor 2/antioxidant responsive element (Nrf2/ARE) small molecule agonists: qHTS cell viability counter screen in human keratinocytes (AID 1919968; active = well fitted curve in the direction sought with a large enough effect in the repeat runs; an effect the other way counts as inactive or inconclusive; note: nearly all actives have a fitted effect of over 55% in size; note: potency is the fitted concentration of half-maximal effect)
Procedure, shortened: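 Stably transfected HaCaT (KeratinoSens), 1,500/well. Test agents in DMSO were applied for 23 h, 37 C/5% CO2. CellTiter-Fluor was incubated 1 h before the fluorescence read.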

[2] = Nuclear factor erythroid 2-related factor 2/antioxidant responsive element (Nrf2/ARE) small molecule agonists: luciferase reporter gene qHTS assay in human keratinocytes (AID 1919969); note: nearly all actives have a fitted effect of over 35% in size; note: potency is the fitted concentration of half-maximal effect
[3] = molecular target: KiSS-1 receptor (Homo sapiens) (UniProt Q969F8); assay: Human kisspeptin (KISS1R) small molecule agonists, calcium flux assay in KISS1R-HEK293 cells (AID 1920064; active = well fitted curve in the direction sought with a large enough effect in the repeat runs; an effect the other way counts as inactive or inconclusive)
Sequence of KiSS-1 receptor (Homo sapiens) (Q969F8 whole entry, looked up): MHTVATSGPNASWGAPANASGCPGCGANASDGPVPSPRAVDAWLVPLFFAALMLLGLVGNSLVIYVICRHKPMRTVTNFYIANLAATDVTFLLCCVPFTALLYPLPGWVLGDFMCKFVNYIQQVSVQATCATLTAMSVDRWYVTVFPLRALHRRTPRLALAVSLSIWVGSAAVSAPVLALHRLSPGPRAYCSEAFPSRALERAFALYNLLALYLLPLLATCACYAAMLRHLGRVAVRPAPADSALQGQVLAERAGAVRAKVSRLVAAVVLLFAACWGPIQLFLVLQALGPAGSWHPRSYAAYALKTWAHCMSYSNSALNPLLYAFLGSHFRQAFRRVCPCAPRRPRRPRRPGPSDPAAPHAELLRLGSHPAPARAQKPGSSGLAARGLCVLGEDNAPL
Procedure, shortened: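 After overnight (18 h) culture at 37 C/5% CO2, human KISS1R-HEK293 cells received calcium dye for 1 h, then test compound; emission at 540 nm (excitation 480 nm) was tracked for 3 min.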

[4] = G protein-coupled receptor (GPCR) small molecule agonists, calcium flux assay: HEK293 wild type cell line counter screen (AID 1920065)
Procedure, shortened: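 Following 18 h incubation at 37 C/5% CO2, plates got calcium dye for 1 h; compounds, ATP or DMSO were then pinned in and fluorescence followed kinetically (480/540 nm).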

[5] = p53 small molecule agonists, cell-based qHTS assay with human liver microsomes (AID 1963577);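 note: p53 response element beta-lactamase reporter cells with liver microsomes plus NADPH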
Procedure, shortened: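 Steps: plate p53RE-bla cells, incubate 5 h at 37 C; add compound in DMSO; add microsomes (0.5 mg/mL final) and NADPH (0.5 mg/mL final); incubate 16 h at 37 C; add LiveBLAzer, 2 h RT; read fluorescence.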

[6] = p53 small molecule agonists, cell-based qHTS assay with rat liver microsomes (AID 1963578)
Procedure, shortened: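 Metabolic activation is supplied by rat liver microsomes with NADPH (each 0.5 mg/mL final). p53RE-bla cells incubate with compound 16 h at 37 C; reporter activity is measured by LiveBLAzer fluorescence.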

[7] = p53 small molecule agonists, cell-based qHTS assay with human liver microsomes: qHTS cell viability counter screen (AID 1963579); note: nearly all actives have a fitted effect of over 45% in size
Procedure, shortened: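 After the 460/530 nm beta-lactamase read, CellTiter-Glo was added to the same wells and luminescence measured after 30 min at room temperature, giving viability of p53RE-bla cells treated 16 h with compounds plus microsomes and NADPH.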

[8] = p53 small molecule agonists, cell-based qHTS assay with rat liver microsomes: qHTS cell viability counter screen (AID 1963580); note: nearly all actives have a fitted effect of over 45% in size
Procedure, shortened: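 Rat liver microsome (0.5 mg/mL final) and NADPH (0.5 mg/mL final) co-incubation with compounds for 16 h at 37 C on HCT-116 p53RE-bla cells; cytotoxicity taken from intracellular ATP luminescence.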

[9] = p53 small molecule agonists, cell-based qHTS assay: qHTS cell viability counter screen (AID 1963581); note: nearly all actives have a fitted effect of over 45% in size
Procedure, shortened: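 qHTS counter screen: 16 h compound exposure at 37 C of p53RE-bla HCT-116 cells (4,000 per well, seeded 5 h prior), cell viability by ATP luminescence.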

[10] = p53 small molecule agonists, cell-based qHTS assay (AID 1963582; active = well fitted activation curve with a large enough effect in the signal ratio in the repeat runs, not every such curve was filed as active; the % refers to the signal ratio)
Procedure, shortened: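 Measured: fluorescence from cleaved LiveBLAzer substrate. System: p53RE-bla cells, 16 h compound treatment at 37 C, 2 h substrate step at room temperature.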

[11] = molecular target: 5-hydroxytryptamine receptor 2A (Homo sapiens) (UniProt P28223); assay: 5-hydroxytryptamine receptor 2A (HTR2A) small molecule antagonists, cell-based qHTS assay (AID 1963586); note: nearly all actives have a fitted effect of over 45% in size; note: potency is the fitted concentration of half-maximal effect
Sequence of 5-hydroxytryptamine receptor 2A (Homo sapiens) (P28223 whole entry, looked up): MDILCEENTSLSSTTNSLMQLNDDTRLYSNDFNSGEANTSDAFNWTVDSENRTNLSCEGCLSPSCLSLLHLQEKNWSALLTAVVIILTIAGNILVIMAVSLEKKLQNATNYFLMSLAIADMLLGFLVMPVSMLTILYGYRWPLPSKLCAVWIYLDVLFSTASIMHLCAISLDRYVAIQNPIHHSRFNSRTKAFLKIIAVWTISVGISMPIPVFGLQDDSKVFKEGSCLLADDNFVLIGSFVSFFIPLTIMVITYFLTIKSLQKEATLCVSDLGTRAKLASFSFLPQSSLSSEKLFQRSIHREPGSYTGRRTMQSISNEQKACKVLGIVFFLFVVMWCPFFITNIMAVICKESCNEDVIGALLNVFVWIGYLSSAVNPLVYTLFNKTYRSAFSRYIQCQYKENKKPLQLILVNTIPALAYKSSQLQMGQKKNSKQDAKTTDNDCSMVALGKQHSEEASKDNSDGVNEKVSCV
Procedure, shortened: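 CHO cells stably expressing human HTR2A were plated for 18 h at 37 C, then loaded with calcium dye for 1 h. Compounds were preincubated 5 min at room temperature before DOI (4 nM solution) was added. Kinetic fluorescence was read for 3 min.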

[12] = molecular target: 5-hydroxytryptamine receptor 2A (Homo sapiens) (UniProt P28223); assay: 5-hydroxytryptamine receptor 2A (HTR2A) small molecule agonists, cell-based qHTS assay (AID 1963587); note: nearly all actives have a fitted effect of over 30% in size; note: potency is the fitted concentration of half-maximal effect
Procedure, shortened: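 Kinetic calcium-flux fluorescence (2 min, 1 sec intervals) after compound addition in agonist mode. HTR2A-CHO cells were cultured 18 h, then dye-loaded 1 h at 37 C.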

[13] = molecular target: Muscarinic acetylcholine receptor M1 (Homo sapiens) (UniProt P11229); assay: Cholinergic receptor muscarinic 1 (CHRM1) small molecule antagonists, cell-based qHTS assay (AID 1963588); note: nearly all actives have a fitted effect of over 40% in size; note: potency is the fitted concentration of half-maximal effect
Sequence of Muscarinic acetylcholine receptor M1 (Homo sapiens) (P11229 whole entry, looked up): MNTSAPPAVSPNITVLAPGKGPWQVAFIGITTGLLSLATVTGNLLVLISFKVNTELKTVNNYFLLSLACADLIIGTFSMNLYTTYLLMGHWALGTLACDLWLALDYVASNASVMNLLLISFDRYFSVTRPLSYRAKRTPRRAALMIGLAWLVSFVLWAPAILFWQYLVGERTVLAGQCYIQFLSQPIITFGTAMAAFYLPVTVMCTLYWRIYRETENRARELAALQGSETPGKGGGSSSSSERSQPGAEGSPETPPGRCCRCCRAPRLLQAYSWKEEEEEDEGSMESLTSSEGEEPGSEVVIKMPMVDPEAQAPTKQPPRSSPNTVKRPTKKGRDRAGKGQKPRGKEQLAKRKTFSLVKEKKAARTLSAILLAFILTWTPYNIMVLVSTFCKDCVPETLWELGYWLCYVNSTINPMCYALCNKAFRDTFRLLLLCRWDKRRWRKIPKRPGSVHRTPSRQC
Procedure, shortened: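 Compounds were tested at 15 concentrations in three independent runs. Dye-loaded CHRM1-CHO cells were exposed 5 min at room temperature before stimulation by acetylcholine added at 50nM. Intracellular calcium was read kinetically on FDSS for 3 min.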

[14] = molecular target: Muscarinic acetylcholine receptor M1 (Homo sapiens) (UniProt P11229); assay: Cholinergic receptor muscarinic 1 (CHRM1) small molecule agonists, cell-based qHTS assay (AID 1963589); note: nearly all actives have a fitted effect of over 35% in size
Procedure, shortened: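 Kinetic fluorescence (1 s intervals) of calcium-sensitive dye in human M1 CHO cells after compound addition; cells pre-incubated 18 h at 37 C/5% CO2 and dye-loaded 1 h.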

[15] = cAMP Responsive Elements (CRE) small molecule agonists, cell-based qHTS assay (AID 1963590)
Procedure, shortened: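 Test agents in DMSO were incubated 3 h at 37 C/5% CO2 with CRE-bla HEK 293T cells seeded 18 h earlier; LiveBLAzer B/G FRET substrate was added and read after 2 h at room temperature.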

[16] = cAMP Responsive Elements (CRE) small molecule antagonists, cell-based qHTS assay (AID 1963591; active = well fitted inhibition curve with a large enough effect in the signal ratio in the repeat runs, not every such curve was filed as active; the % refers to the signal ratio)
Procedure, shortened: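 Reporter line CRE-bla HEK 293T in dialyzed-FBS DMEM; cells preincubated 18 h, treated 3 h with compound plus NKH477 (0.25 uM final); LiveBLAzer FRET, 2 h RT.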

[17] = molecular target: D(2) dopamine receptor (Homo sapiens) (UniProt P14416); assay: Dopamine D2 receptor (DRD2) small molecule antagonists, cell-based qHTS assay (AID 1963595; active = well fitted inhibition curve with a large enough effect in the signal ratio in the repeat runs, with a control signal flat; the % refers to the signal ratio)
Sequence of D(2) dopamine receptor (Homo sapiens) (P14416 whole entry, looked up): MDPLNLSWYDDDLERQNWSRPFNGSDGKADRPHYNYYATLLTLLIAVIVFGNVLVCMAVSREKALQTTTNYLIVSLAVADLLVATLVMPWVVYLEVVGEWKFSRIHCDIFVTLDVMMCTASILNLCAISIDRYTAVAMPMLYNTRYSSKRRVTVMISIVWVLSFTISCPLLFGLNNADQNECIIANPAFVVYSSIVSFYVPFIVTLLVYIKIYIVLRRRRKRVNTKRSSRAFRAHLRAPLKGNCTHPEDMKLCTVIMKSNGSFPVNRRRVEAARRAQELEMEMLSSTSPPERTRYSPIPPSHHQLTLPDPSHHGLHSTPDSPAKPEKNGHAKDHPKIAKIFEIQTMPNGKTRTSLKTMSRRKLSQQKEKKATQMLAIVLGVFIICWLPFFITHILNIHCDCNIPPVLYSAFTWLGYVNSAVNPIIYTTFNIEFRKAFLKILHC
Procedure, shortened: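 In this cell-based antagonist screen, compounds act for 10 min at room temperature before a 30 min challenge with 12 nM quinpirole and 200 nM NKH477. cAMP is quantified by HTRF competition in DRD2-HEK293 cells containing 0.1 mM Ro20-1724.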

[18] = molecular target: Beta-2 adrenergic receptor (Homo sapiens) (UniProt P07550); assay: Adrenergic beta2 receptor (ADRB2) small molecule antagonists, cell-based qHTS assay (AID 1963592); note: nearly all actives have a fitted effect of over 50% in size; note: potency is the fitted concentration of half-maximal effect
Sequence of Beta-2 adrenergic receptor (Homo sapiens) (P07550 whole entry, looked up): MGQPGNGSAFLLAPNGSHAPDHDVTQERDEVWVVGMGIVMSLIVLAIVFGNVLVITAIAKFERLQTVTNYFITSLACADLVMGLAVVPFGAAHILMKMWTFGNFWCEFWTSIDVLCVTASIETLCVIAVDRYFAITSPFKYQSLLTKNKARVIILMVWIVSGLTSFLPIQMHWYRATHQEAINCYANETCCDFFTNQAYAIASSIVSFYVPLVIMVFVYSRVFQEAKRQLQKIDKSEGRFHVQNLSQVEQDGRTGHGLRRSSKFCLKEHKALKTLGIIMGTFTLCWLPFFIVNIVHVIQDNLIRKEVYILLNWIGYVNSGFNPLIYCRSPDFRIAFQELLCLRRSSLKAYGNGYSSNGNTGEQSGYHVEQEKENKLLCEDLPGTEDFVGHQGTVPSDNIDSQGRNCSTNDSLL
Procedure, shortened: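 Assay format: CHO-ADRB2 cells, 18-20hr seeding at 37C/5% CO2, then compound plus 1nM isoproterenol agonist mix for 0.5hr RT. Homogeneous time-resolved fluorescence cAMP detection after 1hr, expressed as 665/615 nm ratio.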

[19] = molecular target: D(2) dopamine receptor (Homo sapiens) (UniProt P14416); assay: Dopamine D2 receptor (DRD2) small molecule agonists, cell-based qHTS assay (AID 1963594); note: nearly all actives have a fitted effect of over 35% in size
Procedure, shortened: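 cAMP accumulation in DRD2-HEK293 cells measured by HTRF after 1 h detection; compounds added 10 min before NKH477 (200nM […]) forskolin-analogue stimulation, 30 min at room temperature, with Ro20-1724 present at 0.1 mM final.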

[20] = molecular target: Gonadotropin-releasing hormone receptor (Homo sapiens) (UniProt P30968); assay: Human gonadotropin-releasing hormone receptor (GnRHR) small molecule agonists, calcium flux assay in GnRHR-HEK293 cells (AID 1920063); note: nearly all actives have a fitted effect of over 35% in size
Sequence of Gonadotropin-releasing hormone receptor (Homo sapiens) (P30968 whole entry, looked up): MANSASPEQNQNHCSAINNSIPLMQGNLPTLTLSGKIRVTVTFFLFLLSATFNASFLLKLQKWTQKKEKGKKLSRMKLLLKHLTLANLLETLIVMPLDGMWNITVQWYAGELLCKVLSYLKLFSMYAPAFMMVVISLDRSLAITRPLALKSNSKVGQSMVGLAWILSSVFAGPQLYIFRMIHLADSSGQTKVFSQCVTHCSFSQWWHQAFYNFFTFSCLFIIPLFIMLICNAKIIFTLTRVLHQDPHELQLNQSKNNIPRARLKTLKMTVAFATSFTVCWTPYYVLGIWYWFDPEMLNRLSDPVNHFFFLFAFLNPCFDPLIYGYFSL
Procedure, shortened: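 Stable human GnRHR HEK293 line. 18 h plating, then calcium dye for 1 h at 37 C. Agonist-mode compound addition from DMSO stocks; fluorescence monitored 3 min.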

SMILES	Potency [1]	Potency [2]	outcome [3]	outcome [4]	Potency [5]	Potency [6]	Potency [7]	Potency [8]	Potency [9]	Potency [10]	Potency [11]	Potency [12]	Potency [13]	Potency [14]	Potency [15]	Potency [16]	Potency [17]	Potency [18]	Potency [19]	Potency [20]
Brc1c2ccccc2cc2ccccc12	inactive	inactive	inactive	inactive	inactive	inactive	inactive	inactive	inactive	inactive	inactive	inactive	inactive	inactive	inactive	inactive	inactive			
CCCCCCCC/C=C/C(=O)O	inactive	inactive	inactive	inactive	inactive	inactive	inactive	inactive	inactive	inactive	inactive	inactive	inactive	inactive		inactive	inactive	inactive	inactive	
COC(=O)CCCCC(CCSS/C(CCO)=C(\C)N(C=O)Cc1cnc(C)nc1N)SC(C)=O (stereo unspecified)	inactive	inactive		inactive	inactive		inactive	inactive		inactive		inactive		inactive	inactive	inactive	inactive	inactive	inactive	inactive
CCN(CC)CCOc1ccccc1C(=O)CCc1ccccc1	inactive	inactive		inactive	inactive	inactive		inactive	inactive		1.3 µM (active)	inactive	2.31 µM (active)	inactive	inactive		inactive	inactive	inactive	inactive
CCC(C)(CCC(C)C)C(=O)[O][Sn]([CH3])([CH3])[O]C(=O)C(C)(CC)CCC(C)C (stereo unspecified)	inactive	30.6 µM (active)	inactive	inactive	inactive	inactive	inactive	inactive	inactive	inactive	inactive	inactive	inactive	inactive	inactive	inactive	inactive	inactive	inactive	
Cc1ccc2c(c1)c1c3n2CCNC3CCC1 (stereo unspecified)	inactive	inactive		inactive	inactive	inactive		inactive		inactive	18.3 µM (active)	9.52 µM (active)	inactive	inactive	inactive	inactive	inactive	inactive	inactive	inactive
Cc1cc(O)ccc1N	61.4 µM (active)	54.8 µM (active)			inactive	inactive		inactive			inactive	inactive	inactive	inactive		inactive	inactive			inactive
Cc1ccc(N(CCO)CCO)cc1	inactive	inactive	inactive	inactive	inactive	inactive	inactive	inactive	inactive	inactive	inactive	inactive	inactive	inactive	inactive	inactive	inactive		inactive	
CC(C)(c1cc(Br)c(OCCO)c(Br)c1)c1cc(Br)c(OCCO)c(Br)c1	37.7 µM (active)	inactive		inactive	inactive						inactive	inactive	inactive	inactive			inactive		inactive	inactive
Oc1ccccc1Cc1ccccc1O	inactive	inactive		inactive	inactive	inactive		inactive	inactive		inactive	inactive	inactive	inactive		inactive	inactive	inactive	inactive	inactive
O=C(CCN1CCC(c2ccccc2)C1)c1ccc2c(c1)OCCO2 (stereo unspecified)	inactive	inactive	inactive	inactive	inactive	inactive	inactive	inactive	inactive	inactive	inactive	inactive	inactive	inactive	inactive			inactive	inactive	
CC1(c2ccccc2)OC(C(=O)O)=CC1=O (stereo unspecified)	inactive	inactive			inactive	inactive		inactive	inactive			inactive	inactive	inactive	inactive	inactive	inactive	inactive	inactive	inactive
CN1CCN(C2=Nc3cc(F)ccc3Cc3ccccc32)CC1	inactive	inactive		inactive	inactive		inactive	inactive		inactive	0.0231 µM (active)	inactive		inactive	inactive	inactive	inactive	29.8 µM (active)		inactive
NC(=O)c1ccncc1	inactive	inactive		inactive	inactive		inactive	inactive	inactive	inactive	inactive	inactive	inactive	inactive	inactive	inactive	inactive	inactive	inactive	inactive
CCO[Si](CCCCl)(OCC)OCC	inactive	inactive		inactive	inactive	inactive			inactive	inactive			inactive	inactive	inactive	inactive	inactive	inactive	inactive	inactive
O=C(O)CCC(=O)OC[C@@H](NC(=O)C(Cl)Cl)[C@H](O)c1ccc([N+](=O)[O-])cc1	inactive	inactive		inactive		inactive		inactive	inactive	inactive	inactive	inactive	inactive	inactive	inactive	inactive	inactive	inactive	inactive	inactive

— PubChem BioAssay (Tox21)
